Measured values from PubChem BioAssay (Tox21).
Values joined by “and” are separate entries in the source; they are usually repeats but may differ in a detail not shown here. Equal values may be shown once. Active and inactive are the calls of the source. Unless noted, calls follow the shape of the dose curve; as a rule, active = well fitted curve in the direction sought with a large enough effect in the repeat runs; inconclusive = weak or mixed curves; inactive = no such curve, though single readings can be large; an effect the other way counts as inactive or inconclusive.

Assays:
[1] = qHTS assay to identify small molecule antagonists of the thyroid receptor (TR) signaling pathway - cell viability counter screen (AID 743064); also: nearly all actives have a fitted effect of over 50% in size; also: potency is read from the fitted curve at half-maximal effect
How it was run: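 Plate GH3.TRE-Luc cells; incubate 4 h at 37 °C; add compound, then T3 to 1 nM final; incubate 23.5 h; add CellTiter-Fluor; incubate 30 min at 37 °C, 5% CO2; read fluorescence.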

[2] = qHTS assay to identify small molecule antagonists of the thyroid receptor (TR) signaling pathway (AID 743065); also: nearly all actives have a fitted effect of over 55% in size; also: potency is read from the fitted curve at half-maximal effect
How it was run: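 GH3.TRE-Luc rat pituitary cells carrying two TR response elements driving luciferase were plated for 4 h, given compound plus 1 nM T3 (final), and incubated 23.5 h at 37 C. ONE-Glo luminescence measured reporter inhibition; CellTiter-Fluor fluorescence tracked cytotoxicity.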

[3] = target: Estrogen receptor (Homo sapiens) (UniProt P03372); assay: qHTS assay to identify small molecule antagonists of the estrogen receptor alpha (ER-alpha) signaling pathway (AID 743069; active = well fitted curve in the direction sought with a large enough effect in the signal ratio in the repeat runs, not every such curve was filed as active; inconclusive = weak or mixed curves, or effect the other way; inactive = no such curve, though single readings can be large or run the other way; the % refers to the signal ratio; also: potency is read from the fitted curve at half-maximal effect)
How it was run: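 A 17beta-estradiol challenge was applied right after compound transfer to ER-alpha-UAS-bla HEK293 cells previously kept in charcoal-stripped serum. Plates stood 18 hr at 37C and 5% CO2; fluorescence was read following 2 hr FRET substrate loading at room temperature.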

[4] = target: Estrogen receptor (Homo sapiens) (UniProt P03372); assay: qHTS assay to identify small molecule agonists of the estrogen receptor alpha (ER-alpha) signaling pathway (AID 743075; calls by dose curve;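 also: HEK293 GripTite cells with ER-alpha and UAS-driven beta-lactamase reporter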)
[5] = qHTS assay to identify small molecule antagonists of the estrogen receptor alpha (ER-alpha) signaling pathway using the BG1 cell line (AID 743080; calls by dose curve; also: nearly all actives have a fitted effect of over 25% in size; also: potency is read from the fitted curve at half-maximal effect)
How it was run: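 Antagonist mode: compounds in DMSO were pinned onto BG1-Luc-4E2 cells alongside 17beta-estradiol agonist, incubated 21.5 h, and ERE-driven luciferase measured with ONE-Glo. Cytotoxicity was multiplexed using CellTiter-Fluor fluorescence.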

[6] = qHTS assay to identify small molecule antagonists of the estrogen receptor alpha (ER-alpha) signaling pathway using the BG1 cell line - cell viability counter screen (AID 743081);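 also: compound given together with 17beta-estradiol as the ER stimulus; nearly all actives have a fitted effect of over 45% in size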; also: potency is read from the fitted curve at half-maximal effect
Aromatase (Homo sapiens) = Aromatase (Homo sapiens) (UniProt P11511); assay: qHTS assay to identify aromatase inhibitors (AID 743083); also: nearly all actives have a fitted effect of over 55% in size; also: potency is read from the fitted curve at half-maximal effect
[7] = qHTS assay to identify aromatase inhibitors - cell viability counter screen (AID 743084);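 also: cells stimulated with testosterone during compound exposure; nearly all actives have a fitted effect of over 55% in size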; also: potency is read from the fitted curve at half-maximal effect
[8] = qHTS assay to identify small molecule that activate the aryl hydrocarbon receptor (AhR) signaling pathway - cell viability counter screen (AID 743086); also: nearly all actives have a fitted effect of over 45% in size; also: potency is read from the fitted curve at half-maximal effect
How it was run: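 HepG2-AhR-luc (HG2L7.5c1) cells, 4000/well, were preincubated 5 h at 37C, exposed to compound in qHTS format for 24 hr at 37C, then given CellTiter-Fluor for 30 min; viability was read as fluorescence in the reporter wells.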

[9] = qHTS assay to identify small molecule antagonists of the estrogen receptor alpha (ER-alpha) signaling pathway - cell viability counter screen (AID 743074; calls by dose curve;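 also: HEK293 cells carrying ER-alpha-UAS-bla reporter stimulated with 17beta-estradiol; nearly all actives have a fitted effect of over 45% in size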; also: potency is read from the fitted curve at half-maximal effect)
[10] = target: Aryl hydrocarbon receptor (Homo sapiens) (UniProt P35869); assay: qHTS assay to identify small molecule that activate the aryl hydrocarbon receptor (AhR) signaling pathway (AID 743085); also: nearly all actives have a fitted effect of over 15% in size; also: potency is read from the fitted curve at half-maximal effect;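 as to activation: HG2L7.5c1 human HepG2 liver cells with stably integrated DRE-driven firefly reporter; series mostly up to about 70 µM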
How it was run: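 Steps: seed HepG2-AhR-luc cells; allow 5 h at 37C; pin-transfer test compound or vehicle; incubate 24 h at 37C; add viability dye (30 min, 37C) and read fluorescence; add luciferase substrate (30 min, RT) and read luminescence.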

[11] = target: Peroxisome proliferator-activated receptor gamma (Homo sapiens) (UniProt P37231); assay: qHTS assay to identify small molecule agonists of the peroxisome proliferator-activated receptor gamma (PPARg) signaling pathway (AID 743094; active = well fitted activation curve with a large enough effect in the signal ratio in the repeat runs, not every such curve was filed as active; inconclusive = weak or mixed curves, or effect the other way; inactive = no such curve, though single readings can be large or run the other way; the % refers to the signal ratio)
How it was run: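 Agonism was assessed in a beta-lactamase reporter system, HEK293H cells with a stably integrated UAS-bla construct under PPARg control; the 17 h treatment at 37C preceded a 1 h room-temperature FRET substrate read.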

[12] = tested on: thyroid hormone receptor (rat, GH3 cells); assay: qHTS assay to identify small molecule agonists of the thyroid receptor (TR) signaling pathway (AID 743066; calls by dose curve)
[13] = target: Estrogen receptor (Homo sapiens) (UniProt P03372); assay: qHTS assay to identify small molecule agonists of the estrogen receptor alpha (ER-alpha) signaling pathway using the BG1 cell line (AID 743079); also: nearly all actives have a fitted effect of over 20% in size
[14] = target: Peroxisome proliferator-activated receptor gamma (Homo sapiens) (UniProt P37231); assay: qHTS assay to identify small molecule antagonists of the peroxisome proliferator-activated receptor gamma (PPARg) signaling pathway (AID 743191; calls by dose curve; also: series mostly up to about 63 µM; nearly all actives have a fitted effect of over 30% in size)
How it was run: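 GeneBLAzer PPARg UAS-bla HEK293H cells carrying a UAS-driven beta-lactamase reporter were plated at 3000 cells/well, preincubated 5 h at 37C, then given compound for 17 h at 37C; LiveBLAzer B/G FRET substrate was read after 1 h at room temperature.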

[15] = qHTS assay to identify small molecule antagonists of the peroxisome proliferator-activated receptor gamma (PPARg) signaling pathway - cell viability counter screen (AID 743194); also: nearly all actives have a fitted effect of over 55% in size; also: potency is read from the fitted curve at half-maximal effect
How it was run: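 PPARg-UAS-bla HEK293H cells were plated, rested 5 h at 37 C, then treated with compounds plus rosiglitazone (50 nM final) for 17 h at 37 C; viability was then read by CellTiter-Glo luminescence after 30 min at room temperature.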

[16] = qHTS assay for small molecule activators of the heat shock response signaling pathway - cell viability counter screen (AID 743209); also: nearly all actives have a fitted effect of over 50% in size; also: potency is read from the fitted curve at half-maximal effect
How it was run: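 Compounds dissolved in DMSO were added to overnight-plated HSE-bla HeLa cells and left 5 h at 37 C. Cell viability was quantified by luminescence using CellTiter-Glo.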

[17] = qHTS assay to identify small molecule agonists of the peroxisome proliferator-activated receptor delta (PPARd) signaling pathway - cell viability counter screen (AID 743211)
How it was run: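 Viability of GeneBLAzer PPARd UAS-bla HEK293H cells was assessed after 17 h compound incubation at 37C, using CellTiter-Glo reagent added after the reporter read and luminescence recorded 30 min later.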

Sequence of Peroxisome proliferator-activated receptor gamma (Homo sapiens) (P37231 whole entry, looked up): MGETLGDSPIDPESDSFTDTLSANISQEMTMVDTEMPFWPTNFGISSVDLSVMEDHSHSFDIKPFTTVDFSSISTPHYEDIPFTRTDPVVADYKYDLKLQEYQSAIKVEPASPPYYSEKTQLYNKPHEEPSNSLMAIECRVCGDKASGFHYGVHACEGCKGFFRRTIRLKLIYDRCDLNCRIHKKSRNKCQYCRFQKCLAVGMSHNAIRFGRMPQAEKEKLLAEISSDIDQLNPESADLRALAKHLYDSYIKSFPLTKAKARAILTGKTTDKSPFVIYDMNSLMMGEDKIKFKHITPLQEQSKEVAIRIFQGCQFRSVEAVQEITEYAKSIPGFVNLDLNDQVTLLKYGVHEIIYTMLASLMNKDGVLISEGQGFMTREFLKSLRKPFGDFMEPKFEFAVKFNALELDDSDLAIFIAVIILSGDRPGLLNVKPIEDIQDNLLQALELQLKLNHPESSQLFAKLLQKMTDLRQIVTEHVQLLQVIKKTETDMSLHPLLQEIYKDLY
Sequence of Aromatase (Homo sapiens) (P11511 whole entry, looked up): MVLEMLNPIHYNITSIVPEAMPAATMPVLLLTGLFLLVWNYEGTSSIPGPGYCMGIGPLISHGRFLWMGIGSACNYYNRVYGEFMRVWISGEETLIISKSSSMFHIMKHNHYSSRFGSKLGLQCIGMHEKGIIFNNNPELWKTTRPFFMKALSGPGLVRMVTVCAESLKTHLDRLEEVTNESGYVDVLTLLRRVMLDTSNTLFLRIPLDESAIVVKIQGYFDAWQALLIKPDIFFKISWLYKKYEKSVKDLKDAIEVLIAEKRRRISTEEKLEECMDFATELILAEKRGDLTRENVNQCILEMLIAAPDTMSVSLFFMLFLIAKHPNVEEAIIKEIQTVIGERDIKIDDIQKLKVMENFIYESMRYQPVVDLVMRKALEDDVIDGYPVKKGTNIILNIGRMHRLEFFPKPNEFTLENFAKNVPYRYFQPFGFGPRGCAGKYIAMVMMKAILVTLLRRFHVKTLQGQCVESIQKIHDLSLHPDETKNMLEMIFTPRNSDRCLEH
Sequence of Aryl hydrocarbon receptor (Homo sapiens) (P35869 whole entry, looked up): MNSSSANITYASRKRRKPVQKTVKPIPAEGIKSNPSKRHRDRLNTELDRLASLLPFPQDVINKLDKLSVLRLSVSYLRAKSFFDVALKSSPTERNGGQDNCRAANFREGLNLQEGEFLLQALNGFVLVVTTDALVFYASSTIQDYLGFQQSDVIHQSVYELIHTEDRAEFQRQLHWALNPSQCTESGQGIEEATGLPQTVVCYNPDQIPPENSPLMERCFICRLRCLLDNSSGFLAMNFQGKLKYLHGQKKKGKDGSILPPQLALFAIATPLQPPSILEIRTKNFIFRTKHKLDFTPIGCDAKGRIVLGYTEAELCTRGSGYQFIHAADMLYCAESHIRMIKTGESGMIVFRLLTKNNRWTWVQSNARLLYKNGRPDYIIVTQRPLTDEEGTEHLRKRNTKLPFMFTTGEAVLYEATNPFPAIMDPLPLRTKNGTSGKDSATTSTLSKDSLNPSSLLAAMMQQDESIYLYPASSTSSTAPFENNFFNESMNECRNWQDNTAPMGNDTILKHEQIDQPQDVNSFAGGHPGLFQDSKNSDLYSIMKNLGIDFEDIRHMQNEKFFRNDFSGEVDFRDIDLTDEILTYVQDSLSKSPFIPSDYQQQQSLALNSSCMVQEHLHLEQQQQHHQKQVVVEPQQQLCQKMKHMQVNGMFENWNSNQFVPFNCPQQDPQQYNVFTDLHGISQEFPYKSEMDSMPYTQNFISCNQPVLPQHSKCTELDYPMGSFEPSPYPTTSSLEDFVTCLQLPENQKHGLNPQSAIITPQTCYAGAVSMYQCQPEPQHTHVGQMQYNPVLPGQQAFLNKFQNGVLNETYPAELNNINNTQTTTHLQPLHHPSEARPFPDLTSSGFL
Sequence of Estrogen receptor (Homo sapiens) (P03372 whole entry, looked up): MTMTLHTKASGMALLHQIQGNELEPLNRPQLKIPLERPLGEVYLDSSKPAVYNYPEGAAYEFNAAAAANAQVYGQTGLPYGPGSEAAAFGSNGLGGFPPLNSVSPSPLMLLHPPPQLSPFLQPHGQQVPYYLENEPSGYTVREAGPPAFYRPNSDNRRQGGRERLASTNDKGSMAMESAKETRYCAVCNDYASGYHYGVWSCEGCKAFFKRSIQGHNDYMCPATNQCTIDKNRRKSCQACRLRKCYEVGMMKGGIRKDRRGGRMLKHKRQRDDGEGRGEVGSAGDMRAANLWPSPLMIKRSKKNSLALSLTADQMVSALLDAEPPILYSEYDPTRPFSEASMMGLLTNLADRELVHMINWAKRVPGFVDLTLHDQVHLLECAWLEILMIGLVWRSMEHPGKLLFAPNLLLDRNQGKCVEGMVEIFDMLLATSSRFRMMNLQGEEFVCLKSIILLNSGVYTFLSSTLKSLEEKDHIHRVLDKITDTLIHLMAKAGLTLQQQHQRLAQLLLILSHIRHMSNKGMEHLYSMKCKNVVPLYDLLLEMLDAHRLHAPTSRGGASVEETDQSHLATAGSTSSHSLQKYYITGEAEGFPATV

| SMILES | Potency [1] | Potency [2] | Potency [3] | Potency [4] | Potency [5] | Potency [6] | Potency (Aromatase (Homo sapiens)) | Potency [7] | Potency [8] | Potency [9] | Potency [10] | Potency [11] | Potency [12] | Potency [13] | Potency [14] | Potency [15] | Potency [16] | Potency [17] |
| --- | --- | --- | --- | --- | --- | --- | --- | --- | --- | --- | --- | --- | --- | --- | --- | --- | --- | --- |
| COc1cc2c(cc1O)CCN[C@]21CS[C@@H]2c3c(OC(C)=O)c(C)c4c(c3[C@H](COC1=O)N1[C@@H]2[C@H]2c3c(cc(C)c(OC)c3O)C[C@@H]([C@@H]1O)N2C)OCO4 | 2.4 nM (active) and 4.3 nM (active) | 1.9 nM (active) and 2.7 nM (active) | 33.8 nM [inconclusive] (active) and 49 nM [inconclusive] (active) | inactive | 26.6 nM (active) and 43.3 nM (active) | 26.6 µM (active) and 13.7 µM (active) | 29.8 nM (active) and 48.6 nM (active) | 24.3 µM (active) | 16.8 nM (active) |  |  |  |  |  |  |  |  |  |
| CCN1\C(=C/C=C/C=C/c2sc3ccccc3[n+]2CC)Sc2ccccc21 | 5.96 µM (active) and 7.5 µM (active) | 2.37 µM (active) and 4.22 µM (active) |  | inactive | 1.88 µM (active) | 11.9 µM (active) | 5.96 µM (active) and 10.6 µM (active) | 11.9 µM (active) | 11.9 µM (active) and 23.7 µM (active) | 67.4 nM (active) and 1.69 µM (active) | inactive | inactive |  |  |  |  |  |  |
| COC(=O)C[C@](O)(CCCC(C)(C)O)C(=O)O[C@@H]1C(OC)=CC23CCCN2CCc2cc4c(cc2[C@H]13)OCO4 (stereo not given in full) | 0.0596 µM (active) | 0.0376 µM (active) | 674 nM [inconclusive] (active) and 1.2 µM [inconclusive] (active) | inactive | 0.168 µM (active) | inactive | 29.8 nM (active) and 23.7 nM (active) |  |  | inactive |  |  |  |  |  |  |  |  |
| C/C=C/C1=C(C(=O)O)N2C(=O)[C@@H](NC(=O)[C@H](N)c3ccc(O)cc3)[C@H]2SC1 | inactive |  | inactive | inactive | inactive | inactive | inactive | inactive | inactive | inactive | inactive |  | inactive | inactive |  |  |  |  |
| O=[N+]([O-])c1ccc(O)c2ncccc12 | 5.31 µM (active) | 4.73 µM (active) |  |  |  |  | 7.5 µM (active) | 10.6 µM (active) | inactive |  | 3.35 µM (active) |  |  |  | inactive | inactive | inactive |  |
| CCCCCCCCCCCCCCCCC(C(=O)O)C(O)(CC(=O)O)C(=O)O (stereo not given) | 26.6 µM (active) | 26.6 µM (active) |  |  | inactive | inactive | inactive | inactive | inactive | 26.8 µM (active) | inactive | inactive |  | inactive |  |  | 29.8 µM (active) | 13.3 µM (active) |
| COc1cccc2c1[C@@H]1CN(CCCCn3c(=O)[nH]c4c(sc5ncc(-c6ccccc6)nc54)c3=O)C[C@@H]1CO2 | 11.9 µM (active) | 10.6 µM (active) |  | inactive |  |  |  | 26.6 µM (active) |  |  |  |  |  |  |  |  |  |  |
| CN1CCN(c2ccccc2/C=C2\SCCN(c3ccc(Cl)c(Cl)c3)C2=O)CC1 | 8.63 µM (active) | 8.63 µM (active) |  | inactive |  |  | inactive |  |  | 43.6 µM (active) | inactive |  |  |  |  | 49 µM (active) | 54.9 µM (active) | 24.5 µM (active) |
| CN1CCN(CCCN2c3ccccc3Sc3ccc(C(F)(F)F)cc32)CC1 | 10.6 µM (active) | 9.44 µM (active) |  |  |  | inactive | 26.6 µM (active) | 29.8 µM (active) |  |  | inactive |  | inactive |  |  | 29.8 µM (active) | 29.8 µM (active) | 18.8 µM (active) |
| CCCCCCCCCCCC[n+]1ccc2ccccc2c1 | 7.5 µM (active) | 3.76 µM (active) |  | inactive | 7.5 µM (active) | 26.6 µM (active) | 10.6 µM (active) |  |  | 2.13 µM (active) | inactive |  |  |  |  |  |  |  |
| CCC(=O)OC(OP(=O)(CCCCc1ccccc1)CC(=O)N1C[C@H](C2CCCCC2)C[C@H]1C(=O)O)C(C)C (stereo not given in full) | inactive |  | inactive | inactive | inactive | inactive | inactive | inactive | inactive | inactive | inactive | inactive | inactive | inactive |  |  |  |  |
| CC(C)C[C@@H](NC(=O)[C@@H](O)[C@H](N)Cc1ccccc1)C(=O)O | 1.68 µM (active) | inactive |  | inactive | inactive | 2.37 µM (active) | inactive | 0.75 µM (active) | 376 nM (active) |  | inactive | inactive | inactive | inactive |  |  |  |  |
| O=C(Nc1ccccc1)c1cc(Cl)ccc1O | 10.9 µM (active) | 5.45 µM (active) |  |  |  |  | 27.3 µM (active) |  | inactive |  | 3.06 µM (active) |  | inactive |  |  | 6.92 µM (active) |  |  |
| CCCCC/C=C\C=C\C(=O)OCC | 31.9 µM (active) | 28.4 µM (active) |  | inactive |  | inactive |  | 56.8 µM (active) | inactive | inactive |  |  |  | inactive |  |  |  |  |
| CN(C[C@@H](CC[N+]12CCC(C3CCCCC3)(CC1)CC2)c1ccc(Cl)c(Cl)c1)C(=O)c1cc(C(F)(F)F)cc(C(F)(F)F)c1 | 21.7 µM (active) | 27.3 µM (active) |  |  |  |  | 61.1 µM (active) | 61.1 µM (active) | 54500 nM (active) | 49 µM (active) | inactive |  |  |  |  | 54.9 µM (active) | 24.5 µM (active) | 17.4 µM (active) |
| C[C@]12O[C@H](C[C@]1(O)CO)n1c3ccccc3c3c4c(c5c6ccccc6n2c5c31)CNC4=O | 0.188 µM (active) | 0.188 µM (active) |  |  |  | 21.1 µM (active) | 2.11 µM (active) | 23.7 µM (active) | 18800 nM (active) | 21.3 µM (active) | 0.531 µM (active) |  |  |  |  |  |  |  |
| O=C(O)/C=C/C(O)c1ccc(Cl)cc1 (stereo not given) | inactive |  |  |  |  | inactive | inactive | inactive | inactive | inactive | inactive | inactive | inactive |  |  |  |  |  |
